# Reference: PubChem BioAssay (Tox21)
# Inconclusive results are not listed. Unmarked numbers belong to inactive results. Activity calls are given as the source filed them. Calls follow the shape of the dose curve; as a rule, active = well fitted cell-killing curve with a large enough effect in the repeat runs; inconclusive = weak or mixed curves, or effect the other way; inactive = no such curve, though single readings can be large or run the other way.
# Assay: qHTS assay to identify small molecule agonists of the farnesoid-X-receptor (FXR) signaling pathway - cell viability counter screen (AID 743218); also: nearly all actives have a fitted effect of over 45% in size
# Conditions: FXR-bla HEK293T viability, CellTiter-Glo luminescence, 16 h; series mostly up to 62.6 µM; viability change, negative = cytotoxic: at the top concentration
# Description: U.S. Tox21 Program National Center for Advancing Translational Sciences [NCATS] NIH Chemical Genomics Center [NCGC] U.S. Environmental Protection Agency [EPA] National Institutes of Environmental Health Sciences [NIEHS] National Toxicology Program [NTP] U.S. Food and Drug Administration [FDA] Tox21 Assay Overview: The farnesoid-X-receptor (FXR), a nuclear hormone receptor, is highly expressed in liver, intestine, kidney and adrenal cortex. Natural ligands of FXR are the bile acids (Cholic acid, Chenodeoxy cholic acid etc). FXR is an important regulator of diverse metabolic pathways, including the bile acid homeostasis, lipid and glucose metabolisms. FXR regulates the expression of target genes by binding either as a monomer or as a heterodimer with the retinoid X receptor (RXR). Numerous studies have reported that FXR exerts protective function during cholestasis, diabetes, liver regeneration, and cancer. To identify compounds that activate FXR signaling, GeneBLAzer FXR-UAS-bla HEK 293T cell line (Invitrogen, Carlsbad, CA) containing a beta-lactamase reporter gene under the control of a UAS response element was used to screen the Tox21 10K compound library. The cytotoxicity of the Tox21 compound library against the FXR-bla cell line was tested in parallel by measuring the cell viability using CellTiter-Glo assay in the same wells.
# Tox21 Assay Protocol Summary: FXR-bla cells were dispensed at 5000 cells/5uL/well in 1536-well black wall/clear bottom plates using a Multidrop Combi (Thermo Fisher Scientific, Waltham, MA) dispenser. After the assay plates were incubated at 37 C and 5% CO2 for 5 h, 23 nL of compounds dissolved in DMSO, positive controls or DMSO only was transferred to the assay plate by a Pintool station (Kalypsys, San Diego, CA). The assay plates were incubated at 37C for 16 h. After 1 uL of LiveBLAzerTM B/G FRET substrate was added using a Bioraptr Flying Reagent Dispenser (FRD) workstation (Beckman Coulter, Indianapolis, IN), the plates were incubated at room temperature for 2 h, and fluorescence intensity was measured by an Envision plate reader (PerkinElmer, Shelton, CT). For cell viability readout that measures cytotoxicity, 4uL/well of CellTiter-Glo reagent was added into the assay plates using a Bioraptr FRD. After 30 min incubation at room temperature, the luminescence intensity in the plates was measured using a ViewLux plate reader (PerkinElmer).
# % is scaled to controls: 0 for no effect and ±100 for the full control effect; potency is read from the fitted curve at half-maximal effect.
SMILES,"viability change, negative = cytotoxic",Potency
CC(C)(COC(=O)c1ccccc1)COC(=O)c1ccccc1,6.54%,
C=C(C)C(=O)OCCOCC,-15.8% [at 81.1 µM],
Nc1c(CC(=O)O)cccc1C(=O)c1ccc(Br)cc1,4.16%,
COc1ccc(C)cc1[N+](=O)[O-],11.2% [at 81.1 µM],
O=C(O)c1ccc(S(=O)(=O)O)cc1C(=O)O,17.7% [at 81.1 µM],
O=C(NCC1CN(c2ccc(N3CCOCC3=O)cc2)C(=O)O1)c1ccc(Cl)s1 (stereo not given),-5.92%,
CC(COCCO)OCCO (stereo not given),8.31%,
NCc1ccccc1Sc1ccccc1CO,-7.7%,
O=C(Nc1ccc(S(=O)(=O)N2CCOCC2)cc1)c1cc(Cl)ccc1NS(=O)(=O)c1ccc(Cl)s1,,6.68 µM (active)
O=C(NCCO[N+](=O)[O-])c1cccnc1,5.9%,
N=c1ccn2c(n1)O[C@H]1[C@H](O)[C@@H](CO)O[C@H]12,-24.4%,
CCCCCCCCCCO[C@@H]1O[C@H](CO)[C@@H](O)[C@H](O)[C@H]1O,7.46%,
COCC(C)OC(C)=O (stereo not given),-6.37%,
COc1ccc(S(=O)(=O)N2C(=O)[C@@](c3ccccc3OC)(N3C[C@H](O)C[C@H]3C(=O)N(C)C)c3cc(Cl)ccc32)c(OC)c1,-28.3%,
C[N+]1(C)CCC(OC(=O)C(O)(c2ccccc2)C2CCCC2)C1 (stereo not given),1.29%,
C[N+](C)(C)CCOC(=O)CCC(=O)OCC[N+](C)(C)C,9.95%,
COc1cc2nc(Cl)nc(N)c2cc1OC,3.23%,
O=C(O)c1nc(Cl)c(Cl)c(Cl)c1Cl,-7.83%,
CC[N+](C)(CC)CCOC(=O)C(O)(c1ccccc1)C1CCCCC1 (stereo not given),36.1%,
Cc1c(N)cccc1[N+](=O)[O-],-1.4% [at 81.1 µM],

SMILES,"viability change, negative = cytotoxic",Potency
CCC(Cl)CCC(Cl)C(Cl)CC(Cl)C(Cl)C(Cl)CCl (stereo not given),27.4%,
CN(C)c1ccc(C(c2ccccc2)c2ccc(N(C)C)cc2)cc1,1.62%,
CCO[C@H](Cc1ccc(OCCc2ccc(OS(C)(=O)=O)cc2)cc1)C(=O)O,1.72%,
CCN(CC)CCNc1ccc(CNC=O)c2sc3ccc(OC)cc3c(=O)c12,,4.9 µM (active)
CN1CCN(C(c2ccccc2)c2ccccc2)CC1,6.36%,
CC1=CC[C@H](C(C)C)C=C1,-14%,
CCCCC/C=C\C/C=C\CCCCCCCC(=O)NC(C)c1ccccc1 (stereo not given),7.39%,
Cc1cc(N)c2cc(NC(=O)Nc3ccc4nc(C)cc(N)c4c3)ccc2n1,-26.2%,
CCOC(=O)c1cccnc1,10.5%,
O=C(OCCCCCCOC(=O)c1ccccc1)c1ccccc1,7.65%,
Brc1c2ccccc2cc2ccccc12,8.92% [at 81.1 µM],
C=CCOC(=O)CCC1CCCCC1,-10.1%,
OCCNCc1ccccc1,17.9%,
CCC(CC)Nc1ccc(C)c(C)c1,10.9%,
CC(=O)c1ccc2c(c1)N(CCCN1CCC(CCO)CC1)c1ccccc1S2,,29.8 µM (active)
CC(=O)OC[C@H]1O[C@@H](n2ncc(=O)[nH]c2=O)[C@H](OC(C)=O)[C@@H]1OC(C)=O,-8.35%,
CCN(CC)CCOC(=O)C(Cc1cccc2ccccc12)CC1CCCO1 (stereo not given),-14.2%,
COc1ccc2cccc(CCNC(C)=O)c2c1,9.74%,
CCN(CC)c1ccc(C(=C2C=CC(=[N+](CC)CC)C=C2)c2cc(S(=O)(=O)O)ccc2S(=O)(=O)[O-])cc1,-13.2%,
Cc1ncc(CO)c(C=O)c1O,13%,
